This is a sample that favours compounds with a hit; in the whole collection about 12% have one here.
G9a inh: G9a (human) methyltransferase inhibition; Q96KQ7; G9a H3K9 monomethylation, AlphaScreen, 2 h; Potency, µM (series often up to 102 µM), inactives show at the top dose activity, negative = inhibition, most hits filed as inhibitors; actives 8.8% (n = 350,000); AID 504332; further: potency means the concentration at half of the fitted maximal effect; on the % scale 0 is the no-effect control and ±100 the full control effect; nearly all actives have a fitted effect of over 75% in size
Target sequence (Q96KQ7 913-1193 limits assumed): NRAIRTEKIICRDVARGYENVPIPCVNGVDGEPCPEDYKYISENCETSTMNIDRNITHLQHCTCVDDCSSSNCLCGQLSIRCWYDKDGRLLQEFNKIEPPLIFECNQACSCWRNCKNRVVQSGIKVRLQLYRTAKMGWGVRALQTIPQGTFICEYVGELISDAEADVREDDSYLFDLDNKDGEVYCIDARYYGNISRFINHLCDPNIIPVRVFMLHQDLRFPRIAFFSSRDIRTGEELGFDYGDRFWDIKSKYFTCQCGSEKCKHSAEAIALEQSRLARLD
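Chemiluminescent proximity detection of H3K9 monomethylation, read after 10 min bead incubation in the dark. Reaction: 20 nM G9a, 500 nM biotin-H3K9 peptide, 20 uM SAM cofactor, 2 h, room temperature, following 15 min enzyme-compound preincubation.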
JMJD2A Tudor: inhibitors of human JMJD2A Tudor domain; actives 4.4% (n = 390,000); Potency, µM (top dose mostly 114 µM), without a hit: at the top dose activity change, negative = inhibition, actives largely listed as inhibitors; AlphaScreen JMJD2A-Tudor / H3K4me3 peptide binding; further: potency means the concentration at half of the fitted maximal effect; on the % scale 0 is the no-effect control and ±100 the full control effect; nearly all actives have a fitted effect of over 50% in size
BAZ2B inh: BAZ2B (human) inhibition; Q9UIF8; AlphaScreen BAZ2B-H3K14Ac peptide displacement; Potency, µM (highest dose often 114 µM), without a hit: at the top dose activity change, negative = inhibition, hits mostly inhibitors; actives 4.4% (n = 360,000); AID 504333; further: potency means the concentration at half of the fitted maximal effect; on the % scale 0 is the no-effect control and ±100 the full control effect; nearly all actives have a fitted effect of over 60% in size
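Protein-peptide AlphaScreen: BAZ2B 50 nM, b-H3K14Ac 50 nM, 1x PBS pH 7.4 + 0.01% Tween-20. Preincubation 30 min RT; cpd 30 min RT (top 110 uM); beads 20 min RT, light-protected.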
HP1b binding inh: HP1-beta chromodomain-methylated histone interaction inhibition | AlphaScreen HP1-beta / biotin-H3K9me3 peptide binding | Potency, µM (titrated, usually from 114 µM), for the others: at the highest dose activity change, negative = inhibition, most hits filed as inhibitors | actives 0.56% (n = 390,000) | AID 540317 | P83916; further: potency means the concentration at half of the fitted maximal effect; nearly all actives have a fitted effect of over 70% in size
Target sequence (P83916 whole entry, looked up): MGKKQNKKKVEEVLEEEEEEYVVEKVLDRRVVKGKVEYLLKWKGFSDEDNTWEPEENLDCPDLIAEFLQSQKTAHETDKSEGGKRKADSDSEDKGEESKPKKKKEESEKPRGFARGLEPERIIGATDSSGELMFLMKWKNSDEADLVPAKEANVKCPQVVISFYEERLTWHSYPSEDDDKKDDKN
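AlphaScreen: HP1-beta (50 nM) preformed 30 min with biotin-H3(1-18)K9me3 peptide (50 nM) in PBS pH 7.4, 0.01% Tween-20. Compound added for 30 min at RT, then streptavidin donor/nickel chelate acceptor beads (10 ug/mL) for 30 min.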
PI5P4K alpha inh: inhibitors of human PI5P4K alpha; P48426; PI5P4Kalpha enzyme, ADP-Glo luminescence, 60 min; stronger effect = lower value; max response, %; actives 1.2% (n = 330,000); AID 652105; active means max response of -50% or lower; inconclusive means between -30% and -50%; inactive means -30% or higher; further: value at the top dose of about 77 µM; on the % scale 0 is the no-effect control and ±100 the full control effect
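PI5P4Kalpha ADP-Glo assay; 5 microM ATP final; 60 min RT reaction; HEPES pH 7.4/EGTA/CHAPS, 5% DMSO; controls lacking substrate or enzyme; luminescent end-point.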
PLK1 PBD inh: blocks phosphopeptide binding to human PLK1 polo-box domain; actives 2.8% (n = 360,000); AID 720504; Potency, µM, inactives show max response, negative = inhibition, most hits filed as inhibitors; Plk1 PBD binding of FITC phosphopeptide, fluorescence polarization; further: potency means the concentration at half of the fitted maximal effect; series mostly up to about 57 µM; on the % scale 0 is the no-effect control and ±100 the full control effect; nearly all actives have a fitted effect of over 65% in size
An asterisk follows results filed as active; ? = inconclusive; . = not tested or not shown; [ ] = remark or other dose. Unless noted, the call rests on the fitted dose curve; in most records, active means well fitted curve in the direction sought with a large enough effect; inconclusive means small, poorly fitted or top-dose-only effect, or another doubt; inactive means no such curve, though single readings can be large; an effect the other way counts as inactive or inconclusive.

SMILES	G9a inh	JMJD2A Tudor	BAZ2B inh	HP1b binding inh	PI5P4K alpha inh	PLK1 PBD inh
COc1ccc(CC(=O)Nc2nc3ccccc3[nH]2)cc1	.	-11%	-9%	18%	-2	-4%
CCOC(=O)C1=C(C)N=c2s/c(=C3/C(=O)Nc4ccccc43)c(=O)n2C1c1ccc(C)cc1 (centres undefined)	?	?	?	12%	0	-22%
CCOc1ccc(S(=O)(=O)N2CCN(Cc3ccccc3)CC2)cc1	.	2%	14%	33%	14	7%
Cc1ccccc1NC(=O)CSc1nc(-c2cccs2)nc2cc(=O)[nH]n12	17%[12.7 µM]	?	50µM*	6%	.	.
NC(=O)c1ccccc1NC(=O)C(c1ccccc1)c1ccccc1	.	-5%	.	20%	38	3%
CCCCNc1c(-c2cccc(-c3ccc(OC)cc3)c2)nc2ccc(C)cn12	10%[2.33 µM]	25µM*	45µM*	-14%	-21	-9%
CSC[C@H]1CN(Cc2ccccc2)C(=O)[C@@H]1CC(=O)Nc1ccc(Br)cc1	.	.	.	.	-7	6%
COc1ccc(CCn2c(S)nc3ccccc3c2=O)cc1	48%	6%	7%	63%	3	-1%
O=C(Cc1ccc(S(=O)(=O)N2CCOCC2)s1)Nc1cc(Cl)ccc1Cl	3%[12.7 µM]	-32%	-39%	-11%[57 µM]	8	-6%
O=C(CN1CCN(CC(=O)Nc2ccccc2F)CC1)Nc1ccc2c(c1)OCCO2	35µM*	-10%	-16%	20%	4	-13%
Fc1ccccc1N=C1NN=C(c2ccccc2)CS1	?	-29%	-39%	-1%	1	-8%
COc1ccc(N2C(=O)Cc3cc(OC)c(OC)cc3C2c2ccc(F)cc2)cc1 (centres undefined)	-23%[59 µM]	-16%	-19%	34%	.	.
FC(F)(F)c1ccc(C2Nc3cccc4cccc(c34)N2)cc1	35µM*	?	40µM*	-18%	-5	-28%
O=C(CN1CCCCC1)Nc1ccccc1	-6%	-5%	5%	44%	-1	1%
CCOc1ccc(Nc2nc(N)nc(CN3CCN(c4ccccc4F)CC3)n2)cc1	?	?	56µM*	11%	1	-21%
O=C(/C=C/c1ccc(Cl)cc1)NC(=S)Nc1ccc(N2CCOCC2)c(Cl)c1	22µM*	?	5%	?	?	19µM*
O=C1NC(=O)/C(=C/c2cccc(O)c2)N1	-4%[12.7 µM]	-7%	-28%	29%	-64*	2%
CCC(C)(C)C1CCc2c(sc(N)c2C(N)=O)C1 (centres undefined)	?	?	?	-11%	-28	0%
CCCc1cc(=O)[nH]c(SCC(=O)c2c(N)n(C)c(=O)n(C)c2=O)n1	-30%[59 µM]	-6%	-4%	17%	-8	1%
N=c1n(CCN2CCCCC2)c2ccccc2n1CC(O)COc1ccc(Cl)cc1Cl (centres undefined)	?	-15%	-26%	18%	.	.
CCCCN=C1NN=C(c2cccc([N+](=O)[O-])c2)CS1	11µM*	-31%	?	-2%	0	-5%
Cn1c2ccccc2c2c(C(=O)N3CCN(c4ccc(F)cc4)CC3)cn(C3CCCCC3)c(=O)c21	?	?	-1%	26%	.	.
Cc1ccccc1OCC(=O)NN1Cc2ccccc2C1=N	-37%	0%[11.4 µM]	-17%	1%	1	27µM*
CC1CC(=O)C(C(C2=C(O)CC(C)CC2=O)c2ccccc2)=C(O)C1 (centres undefined)	.	-2%	.	40%	-4	12µM*
CN(C)CCCn1c(=O)n(Cc2ccco2)c(=O)c2c3c(sc21)CCCCC3	?	-33%	-36%	-9%	-7	-2%

Screening results: PubChem, National Center for Advancing Translational Sciences (NCATS)
